Reference: PubChem BioAssay (Tox21)
Where “and” joins values, the source holds several entries; their conditions need not be identical. Identical values can stand only once. Inconclusive results are not listed. Entries that show only a call come without a potency. Where a structure was tested more than once in an assay, its records may differ in their call. Calls of active or inactive are those of the source. Unless noted, calls come from the whole dose curve; as a rule, active = well fitted curve in the direction sought with a large enough effect in the repeat runs; inconclusive = weak or mixed curves; inactive = no such curve, though single readings can be large; an effect the other way counts as inactive or inconclusive.

Columns and labels:
[1] = qHTS assay to identify small molecule antagonists of the estrogen receptor alpha (ER-alpha) signaling pathway using the BG1 cell line in the presence of 0.1 nM 17-beta-estradiol - cell viability counter screen (AID 1259241); note: nearly all actives have a fitted effect of over 40% in size; note: potency is the fitted concentration of half-maximal effect
Outline: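 Cells were plated and left 24 hr, compounds in DMSO were pinned in, 17beta-estradiol was added to 0.1 nM final, and after 22 hr CellTiter-Fluor reagent was added for 30 min before fluorescence was read.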

[2] = qHTS assay to identify small molecule antagonists of the androgen receptor (AR) signaling pathway using the MDA cell line in the presence of 0.5 nM R1881 - cell viability counter screen (AID 1259242); note: nearly all actives have a fitted effect of over 45% in size; note: potency is the fitted concentration of half-maximal effect
Outline: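 Live-cell protease fluorescence, CellTiter-Fluor, 30 min at 37C. Cells: MDA-kb2, 3,000/well, preincubated 5 hr. Compounds plus 0.5 nM R1881 final, 16 hr, 37C, 0% CO2.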

[3] = target: Androgen receptor (Homo sapiens) (UniProt P10275); assay: qHTS assay to identify small molecule antagonists of the androgen receptor (AR) signaling pathway using the MDA cell line in the presence of 0.5 nM R1881 (AID 1259243); note: nearly all actives have a fitted effect of over 50% in size; note: potency is the fitted concentration of half-maximal effect
Chain of Androgen receptor (Homo sapiens) (P10275 whole entry, looked up): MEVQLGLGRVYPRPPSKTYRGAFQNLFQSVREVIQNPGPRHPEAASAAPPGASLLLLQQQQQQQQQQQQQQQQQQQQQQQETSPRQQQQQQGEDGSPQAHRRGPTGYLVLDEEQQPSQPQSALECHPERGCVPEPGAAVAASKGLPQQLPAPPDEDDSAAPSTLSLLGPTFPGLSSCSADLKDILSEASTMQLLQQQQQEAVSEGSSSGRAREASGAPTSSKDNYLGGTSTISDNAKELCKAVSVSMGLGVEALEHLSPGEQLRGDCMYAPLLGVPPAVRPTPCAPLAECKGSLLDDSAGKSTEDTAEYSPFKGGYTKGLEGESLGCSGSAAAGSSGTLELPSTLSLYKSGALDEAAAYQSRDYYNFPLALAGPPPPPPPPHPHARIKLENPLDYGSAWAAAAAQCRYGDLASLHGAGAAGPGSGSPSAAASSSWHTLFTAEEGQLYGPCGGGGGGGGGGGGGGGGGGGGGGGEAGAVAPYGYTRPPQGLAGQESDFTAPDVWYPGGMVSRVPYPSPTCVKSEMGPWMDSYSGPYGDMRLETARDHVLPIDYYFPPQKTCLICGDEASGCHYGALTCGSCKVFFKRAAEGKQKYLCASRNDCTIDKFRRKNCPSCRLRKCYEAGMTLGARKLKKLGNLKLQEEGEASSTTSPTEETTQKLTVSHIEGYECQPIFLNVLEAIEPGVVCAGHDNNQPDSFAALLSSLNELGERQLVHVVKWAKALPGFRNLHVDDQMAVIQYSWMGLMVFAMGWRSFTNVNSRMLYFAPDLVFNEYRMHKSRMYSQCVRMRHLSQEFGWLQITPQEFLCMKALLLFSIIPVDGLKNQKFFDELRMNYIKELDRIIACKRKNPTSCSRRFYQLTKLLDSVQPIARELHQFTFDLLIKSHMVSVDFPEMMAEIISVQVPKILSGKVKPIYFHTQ
Outline: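 MDA-kb2, MMTV-luc (AR/GR elements); 3,000 cells/well; cpd + 0.5 nM R1881 final; 16 hr 37C, 0% CO2; ONE-Glo 30 min RT; luminescence.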

[4] = qHTS assay to identify small molecule phospholipidosis (PLD) inducers (AID 1259344; active = well fitted curve in the direction sought with a large enough effect; an effect the other way counts as inactive or inconclusive)
Outline: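 Accumulated phospholipid, stained red by LipidTOX during 24 h compound treatment of HepG2 cells at 37 C, is quantified from images as pit number and intensity, normalised per cell using Hoechst-stained nuclei.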

[5] = qHTS assay to identify small molecule HDAC inhibitors - cell viability counter screen (AID 1259365); note: nearly all actives have a fitted effect of over 50% in size; note: potency is the fitted concentration of half-maximal effect
Outline: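 Counter screen in wild-type HCT-116 cells: compounds dissolved in DMSO are pin-transferred onto overnight-plated cells and left 2hr at 37C. ATP-based CellTiter-Glo luminescence then measures viable cells.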

[6] = qHTS assay to identify small molecule antagonists of the sonic hedgehog signaling (Shh) pathway - cell viability counter screen (AID 1259367); note: nearly all actives have a fitted effect of over 55% in size; note: potency is the fitted concentration of half-maximal effect
Outline: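 CellTiter-Fluor signal in conditioned medium-stimulated 3T3 Gli1-Luc cells, 23 hr compound exposure, 37C.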

[7] = qHTS assay to identify small molecule agonists of the sonic hedgehog signaling (Shh) pathway (AID 1259368; calls by dose curve;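 note: NIH/3T3-derived 3T3Gli1-Luc cells carrying a stable Gli1-driven firefly luciferase reporter; series mostly up to about 92 µM; nearly all actives have a fitted effect of over 15% in size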)
Outline: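 Read-out: firefly luciferase luminescence from a Gli1 response element reporter stably integrated in NIH/3T3-derived 3T3Gli1-Luc cells, measured 30 min at room temperature after reagent addition. Compound exposure lasted 24 hr at 37 C, 5% CO2.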

[8] = target: Estrogen receptor (Homo sapiens) (UniProt P03372); assay: qHTS assay to identify small molecule antagonists of the estrogen receptor alpha (ER-alpha) signaling pathway using the BG1 cell line in the presence of 0.1 nM 17-beta-estradiol (AID 1259244); note: nearly all actives have a fitted effect of over 50% in size; note: potency is the fitted concentration of half-maximal effect
Chain of Estrogen receptor (Homo sapiens) (P03372 whole entry, looked up): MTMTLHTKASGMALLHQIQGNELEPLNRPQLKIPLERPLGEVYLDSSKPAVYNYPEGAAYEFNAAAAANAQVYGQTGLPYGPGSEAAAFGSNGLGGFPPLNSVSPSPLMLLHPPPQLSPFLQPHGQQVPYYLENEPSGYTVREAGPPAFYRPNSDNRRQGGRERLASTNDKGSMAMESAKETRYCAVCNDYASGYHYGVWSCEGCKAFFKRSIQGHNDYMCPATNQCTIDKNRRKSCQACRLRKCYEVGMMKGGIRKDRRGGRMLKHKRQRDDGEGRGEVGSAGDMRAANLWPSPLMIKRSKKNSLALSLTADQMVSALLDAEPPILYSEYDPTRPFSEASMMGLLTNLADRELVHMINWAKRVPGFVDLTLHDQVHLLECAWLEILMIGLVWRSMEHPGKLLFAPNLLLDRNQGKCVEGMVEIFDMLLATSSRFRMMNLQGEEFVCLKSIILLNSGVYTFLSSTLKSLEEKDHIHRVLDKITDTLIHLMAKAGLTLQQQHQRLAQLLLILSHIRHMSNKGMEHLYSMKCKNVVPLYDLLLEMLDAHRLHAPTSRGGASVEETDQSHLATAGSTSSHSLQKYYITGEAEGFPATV
Outline: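 Luminescence after ONE-Glo (30 min, room temperature) measured ERE-luciferase activity in VM7Luc4E2 cells treated 22 h with compound and 0.1 nM final 17beta-estradiol as stimulator.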

[9] = qHTS assay to identify small molecule HDAC inhibitors (AID 1259364);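 note: wild-type HCT-116 cells with endogenous class I/II HDAC activity; top concentration of the series differs between compounds; nearly all actives have a fitted effect of over 45% in size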
Outline: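 HCT-116 (wild type), 1,500 cells/well, overnight; compound 2 hr 37C 5% CO2; HDAC-Glo I/II reagent 30 min RT; luminescence readout.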

[10] = qHTS assay to identify small molecule agonists of the sonic hedgehog signaling (Shh) pathway - cell viability counter screen (AID 1259366); note: nearly all actives have a fitted effect of over 50% in size; note: potency is the fitted concentration of half-maximal effect
Outline: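 Cells are plated at 2,000 per well and left 4hr at 37C, 5% CO2 before compound addition. After 23hr of treatment, CellTiter-Fluor reagent is added for 1hr at 37C and fluorescence is measured.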

Row | SMILES | Potency [1] | Potency [2] | Potency [3] | Potency [4] | Potency [5] | Potency [6] | outcome [7] | Potency [8] | Potency [9] | Potency [10] | PLD induction [4]
1 | CCCCOC(=O)c1ccc(O)cc1 | inactive | inactive | inactive | inactive | inactive | inactive | inactive |  |  |  | 
2 | CCOc1ccc(NC(C)=O)cc1 | inactive | inactive | inactive | inactive | inactive | inactive | inactive | inactive | inactive | inactive | 
3 | Cc1ncc([N+](=O)[O-])n1CCO | inactive | inactive |  | inactive | inactive | inactive | inactive | inactive |  | inactive | 
4 | CCc1nc(N)nc(N)c1-c1ccc(Cl)cc1 | inactive | inactive |  | inactive | inactive | inactive | inactive | 31.1 µM (active) and 48.6 µM (active) |  | inactive | 
5 | O=S1(=O)OC(c2ccc(O)cc2)(c2ccc(O)cc2)c2ccccc21 | 30.6 µM (active) and 21.7 µM (active) and 8.41 µM (active) | 27.3 µM (active) and 19.3 µM (active) and 10.6 µM (active) |  | inactive | inactive | 21.7 µM (active) and 24.3 µM (active) and 11.9 µM (active) | inactive | 61.1 µM (active) and inactive | inactive |  | 
6 | CN(C)CCOC(c1ccccc1)c1ccccc1 | inactive | inactive | inactive | inactive | inactive | inactive | inactive | inactive |  | inactive | 
7 | NC(=O)c1cccnc1 | inactive | inactive |  | inactive | inactive | inactive | inactive | inactive | inactive |  | 
8 | CN(C)C(=O)Nc1ccc(Cl)c(Cl)c1 | inactive | inactive | 30.5 µM (active) and 27.3 µM (active) and 23.7 µM (active) | inactive | inactive | inactive | inactive | inactive |  |  | 
9 | NC(CO)(CO)CO | inactive | inactive |  | inactive | inactive | inactive | inactive | inactive |  | inactive | 
10 | Cc1cc(=O)oc2cc(O)ccc12 | inactive | inactive |  | inactive | inactive | inactive | inactive | inactive | inactive |  | 
11 | CCCCCCc1ccc(O)cc1O | inactive | inactive | 43.4 µM (active) and 48.6 µM (active) and 23.7 µM (active) | inactive | inactive | 61.1 µM (active) and inactive | inactive |  |  | 48.7 µM (active) and 61.1 µM (active) and inactive | 
12 | O=c1[nH]cnc2c1ncn2[C@H]1CC[C@@H](CO)O1 | inactive | inactive |  | inactive | inactive | inactive | inactive | inactive | inactive |  | 
13 | O=C1OC2(c3ccccc31)c1cc(Br)c(O)c(Br)c1Oc1c2cc(Br)c(O)c1Br | 7.81 µM (active) and 22.3 µM (active) and 11.9 µM (active) | 4.93 µM (active) and 25 µM (active) and 10.6 µM (active) |  | inactive | inactive | inactive | inactive | inactive | inactive |  | 
14 | COc1ccc(C(Cl)=C(c2ccc(OC)cc2)c2ccc(OC)cc2)cc1 | inactive | inactive |  | inactive | inactive | inactive | inactive | 2.72 µM (active) and 7.7 µM (active) and 2.11 µM (active) | inactive |  | 
15 | Cc1c(C(=O)O)c(O)cc2c1C(=O)c1c(O)c([C@@H]3O[C@H](CO)[C@@H](O)[C@H](O)[C@H]3O)c(O)c(O)c1C2=O | 33.5 µM (active) and 21.7 µM (active) | 37.6 µM (active) and 27.3 µM (active) |  | inactive | 27.3 µM (active) and inactive | 29.9 µM (active) and 27.3 µM (active) | inactive | inactive | inactive | 26.6 µM (active) and 27.3 µM (active) | 
16 | CCN(CC)C(=O)c1cccc(C)c1 | inactive | inactive |  | inactive | inactive | inactive | inactive | inactive | inactive |  | 
17 | CC(C)C(=O)Nc1ccc([N+](=O)[O-])c(C(F)(F)F)c1 | inactive | inactive |  | inactive | inactive | inactive | inactive | 56 µM (active) and 48.6 µM (active) and 29.8 µM (active) |  | inactive | 
18 | CS(=O)(=O)OCCCCOS(C)(=O)=O | inactive | inactive |  | inactive | inactive | inactive | inactive | inactive | inactive | inactive | 
19 | CN1[C@@H]2CC(OC(=O)[C@H](CO)c3ccccc3)C[C@H]1[C@@H]1O[C@@H]12 (some centres not stated) | inactive | inactive |  | inactive | inactive | inactive | inactive | inactive | inactive |  | 

Row | SMILES | Potency [1] | Potency [2] | Potency [3] | Potency [4] | Potency [5] | Potency [6] | outcome [7] | Potency [8] | Potency [9] | Potency [10] | PLD induction [4]
20 | CCCCCCCCCCCCCCCC[N+](C)(C)Cc1ccccc1 | inactive | 50.1 µM (active) and 55.5 µM (active) and 26.6 µM (active) |  | inactive | inactive | inactive | inactive | 63.1 µM (active) and 55.5 µM (active) |  | 70.8 µM (active) and 35 µM (active) | 
21 | NS(=O)(=O)c1cc2c(cc1Cl)NCNS2(=O)=O | inactive | inactive |  | inactive | inactive | inactive | inactive | inactive |  | inactive | 
22 | COc1ccc2c(c1)c(CC(=O)O)c(C)n2C(=O)c1ccc(Cl)cc1 | inactive | inactive | inactive |  | inactive | inactive | inactive | inactive | inactive | inactive | 14.5% [at 7.66 µM] (inactive)
23 | CN(N=O)C(=O)N[C@@H]1[C@@H](O)[C@H](O)[C@@H](CO)O[C@@H]1O | inactive | inactive |  | inactive | inactive | inactive | inactive | inactive |  | inactive | 
24 | C=CCc1ccc(O)c(OC)c1 | inactive | inactive |  | inactive | inactive | inactive | inactive | inactive | inactive | inactive | 
25 | CC(=O)CCC(=O)O | inactive | inactive |  | inactive | inactive | inactive | inactive | inactive |  | inactive | 
26 | CCCCC1(COC(=O)CCC(=O)O)C(=O)N(c2ccccc2)N(c2ccccc2)C1=O | inactive | inactive | inactive | inactive | inactive | inactive | inactive | inactive |  |  | 
27 | CCCCCCCC(=O)OCC(COC(=O)CCCCCCC)OC(=O)CCCCCCC | inactive | inactive |  | inactive | inactive | inactive | inactive | inactive | inactive |  | 
28 | CN1CCc2cccc3c2[C@H]1Cc1ccc(O)c(O)c1-3 | 49.1 µM (active) and 20.4 µM (active) | 55 µM (active) and 22.8 µM (active) |  | inactive | inactive | 30.9 µM (active) and 18.1 µM (active) and 21.1 µM (active) | inactive | 49.1 µM (active) and 11.9 µM (active) | inactive | 27.6 µM (active) and 22.8 µM (active) | 
29 | CCOC(N)=O | inactive | inactive |  | inactive | inactive | inactive | inactive | inactive | inactive | inactive | 
30 | O=C(O)c1ccccc1 | inactive | inactive |  |  | inactive | inactive | inactive | inactive |  | inactive | 
31 | Oc1ccccc1 | inactive | inactive |  |  | inactive | inactive | inactive |  | inactive |  | 0.811% [at 7.66 µM] (inactive)
32 | O=C1NS(=O)(=O)c2ccccc21 | inactive | inactive |  | inactive | inactive | inactive | inactive |  | inactive | inactive | 
33 | Cc1cc(C)nc(NS(=O)(=O)c2ccc(N)cc2)n1 | inactive | inactive |  | inactive | inactive | inactive | inactive |  | inactive |  | 
34 | C1=CC2C3C=CC(C3)C2C1 (configuration not stated) | inactive | inactive |  |  | inactive | inactive | inactive |  | inactive |  | -3.38% [at 3.15 µM] (inactive)
35 | CC(=O)CC(c1ccccc1)c1c(O)c2ccccc2oc1=O (configuration not stated) | inactive | inactive |  | inactive | inactive | 68.9 µM (active) and inactive | inactive |  | inactive | inactive | 
36 | CN(C)C(=S)SC(=S)N(C)C | 2.5 µM (active) and 5.45 µM (active) and 3.76 µM (active) | 2.5 µM (active) and 1.72 µM (active) and 3.35 µM (active) |  | inactive | inactive | 789 nM (active) and 217 nM (active) and 6.68 µM (active) | inactive |  | inactive |  | 
37 | CC(=O)Nc1c(I)c(NC(C)=O)c(I)c(C(=O)O)c1I | inactive | inactive |  | inactive | inactive | inactive | inactive |  | inactive |  | 
38 | CNNCc1ccc(C(=O)NC(C)C)cc1 | inactive | inactive |  | inactive | inactive | inactive | inactive |  | inactive | inactive | 
